Shn3 3UTR inh: reduces Shn3 3'UTR luciferase signal in osteoblasts; Clone20 osteoblast Shn3 3'UTR firefly luciferase, 24 h; inhibition, % at 12.5 µM; 360,000 compounds, 0.52% hits; AID 588674;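 active = mean inhibition of at least 75% with every replicate also reaching 75%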;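 note: 0% = median of neutral control wells and 100% = pilot-screen positive control compound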
TRPM1 prom inh: inhibitors of MITF-driven TRPM1 promoter in melanoma cells | inhibition, % at 12.5 µM | SK-MEL-5 TRPM1 promoter luciferase, 24 h | 330,000 compounds, 0.83% hits;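 active = mean inhibition across replicates of 60% or more, whatever share of single replicates reaches that level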
KKLEB cytotox: counter-screen for CF NF-kB inhibitors: cytotoxicity | AID 602141 | 360,000 compounds, 0.36% hits | KKLEB CF airway cells viability, ATPlite luminescence, overnight; hits give low values; cells stimulated with P. aeruginosa culture filtrate | activity change (cytotoxicity), % at 5 µM;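 active = corrected activity change at or below -50% at 5 µM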
CF NFkB inh: inhibitors of cystic fibrosis induced NF-kB | KKLEB NF-kB-GFP reporter, PAF-induced, GFP fluorescence overnight | 360,000 compounds, 0.86% hits | inhibition, % at 5 µM | AID 588850;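 active = at least 50% inhibition at 5 µM, scaled per plate between neutral and stimulator controls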;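 note: PAF is a Pseudomonas aeruginosa culture filtrate used as stimulus; plate controls were PAF-stimulated DMSO wells for no effect and unstimulated DMSO wells for full effect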
Peg3 promoter: Peg3 promoter activity inhibition; 360,000 compounds, 1.7% hits; inhibition, % at 20 µM; HeLa PEG-Prom luciferase reporter, luminescence, overnight;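 active = inhibition of at least 50% at 20 µM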
HIF-2a inh: HIF-2a inhibition; 786-0 RCC cells HIF-2a reporter, luciferase luminescence, overnight; inhibition, % at 18.8 µM; 360,000 compounds, 0.72% hits;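 active = inhibition of the luminescence signal of 40% or more relative to plate controls, in a single-dose primary screen at 18.75 µM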
* marks the source's active call; other numbers are inactive results; . = no result given. A selection: hits, their analogues and other compounds. The true share with any hit is near 2.7%.

SMILES | Shn3 3UTR inh | TRPM1 prom inh | KKLEB cytotox | CF NFkB inh | Peg3 promoter | HIF-2a inh
Cc1c(Cl)cccc1NC(=S)NNc1ncc(C(F)(F)F)cc1Cl | 11 | 15 | -25 | 26 | 54* | -6
Cc1ccc(S(=O)(=O)/N=C2\C=C(NS(=O)(=O)c3ccccc3)C(=O)c3ccccc32)cc1 | 7 | 29 | -3 | 73* | -41 | -49
CCC(=O)NNc1nc2c(C)cc(C)cc2s1 | -20 | 1 | 1 | 18 | -2 | -32
CS(=O)(=O)c1ccc(Nc2nc(C(N)Cc3ccc(C(F)(F)F)cc3)cs2)cc1 (configuration not stated) | 22 | . | -17 | 38 | 27 | 7
CCOC(=O)c1sc(NC(=O)CCCCCN2C(=O)c3cccc4cccc(c34)C2=O)nc1C | 18 | 67* | -53* | 39 | 41 | 4
CC1(C)CC(=O)C2=C(C1)Oc1nc3ccccc3cc1C2C(C#N)C#N (configuration not stated) | -16 | 80* | -5 | 64* | 58* | 7
C[C@]12CC[C@H](O)CC1=C[C@H](O)C1C2CC[C@@]2(C)C1CC[C@@]2(O)C#Cc1ccc(CN)cc1 (some centres not stated) | -3 | -6 | -25 | 8 | -2 | 9
COc1ccc(CNC(=O)Nc2nc(C(N)Cc3ccc(Cl)cc3)cs2)cc1 (configuration not stated) | 16 | . | -12 | 19 | 96* | -6
C[C@@H]1CN([C@H](C)CO)C(=O)CCCn2nncc2CO[C@@H]1CN(C)S(=O)(=O)c1cccs1 | -9 | . | -4 | 5 | 8 | 6
C=CCn1c(SCC(=O)N(C)C2CCS(=O)(=O)C2)nnc1-c1ccccc1 (configuration not stated) | -10 | 2 | -22 | 13 | 7 | 5
O=[N+]([O-])c1ccc(S(=O)Cc2ccccc2)c([N+](=O)[O-])c1 (configuration not stated) | 95* | 97* | -20 | 86* | 96* | 93*
Cc1ccsc1CN(C)C(=O)c1ccc(Oc2ccccc2)cc1 | -19 | -30 | 7 | -30 | -117 | -175
O=C(OCn1ncc(Br)c(Br)c1=O)c1ccccc1Cl | 97* | 89* | -96* | 91* | 106* | 92*
CC(=O)c1cccc(OCC(=O)N(C)CC(=O)NCc2ccco2)c1 | 5 | 6 | 8 | -15 | 8 | 9
COc1ccc(CCN2CCC(Nc3nc4ccccc4n3Cc3ccc(F)cc3)CC2)cc1 | 14 | 96* | -11 | 3 | 82* | -14
COc1ccc(-c2csc(/C(C#N)=C/Nc3cc4oc5ccccc5c4cc3OC)n2)cc1 | -13 | -2 | 8 | -10 | -11 | -8
Oc1ccc(Br)cc1-c1nc2cnccn2c1NC1CCCCC1 | -9 | -7 | -24 | 35 | 18 | 25
Cn1c2ccccc2c(=O)c2ccc(C#CC3(N)CCCCC3)cc21 | -60 | 11 | -20 | -7 | 52* | -100
COc1ccc(C(=O)/C=C/c2cccc(OCc3ccccc3)c2)cc1CSCC(=O)O | 0 | 13 | -18 | -9 | 75* | 20
ClC1=C(Cl)C(Cl)=C(Cl)C1=C/C=C/c1ccccc1 | 90* | 92* | -94* | 91* | 107* | -18
N=c1c2c(n(Cc3ccc(Cl)cc3)c3c1CCC3)CCC2 | 79 | 64* | -14 | 30 | 26 | 6
CCCCN(C)CC(O)Cn1cc(/C=C/C(=O)c2cccs2)c2ccccc21 (configuration not stated) | -15 | 90* | -28 | -29 | 44 | -28
Cc1cccc(C(C)C)c1NC(=O)COC(=O)c1cccc(S(=O)(=O)N2CCc3ccccc3C2)c1 | -14 | 3 | -14 | 20 | 60* | 17
Cc1ccc(NC2=Nc3ccccc3N3C2=Nc2c(c(C)nn2-c2ccccc2)C3c2ccc(O)c(O)c2)cc1 (configuration not stated) | 34 | 13 | 16 | -36 | 88* | 15
O=C(Nc1ccc(C(O)(C(F)(F)F)C(F)(F)F)cc1)c1ccc(Cl)c([N+](=O)[O-])c1 | 5 | 4 | -1 | 0 | 58* | -51
COc1ccc(C2=NN(C(=O)COc3ncnc4ccccc34)C(c3ccco3)C2)cc1 (configuration not stated) | -3 | -12 | -21 | 17 | 39 | 0
